Over roughly 25,000 sequences, “ln(normalized median fluorescence intensity)” has its median near 9.3; the highest 2% begin near 10. The full list was thinned out, with the highest values kept by preference.

For the assay, the system named is PF3D7_0420300 AP2 domain 1 (GST-tagged). The assay can be described thus: gcPBM binding intensity (ln(normalized median fluorescence intensity)); higher = stronger DNA binding. In short, it runs like this:
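An Agilent 4 × 180k array carrying primer-extended double-stranded 36-bp intergenic genomic probes and negative controls received GST-tagged P. falciparum DNA-binding domains expressed in E. coli, about 25 μg on average, for 1 h. The binding buffer contained 1× PBS, 1% milk, 0.2 mg/ml BSA, 0.5% salmon testes DNA and 0.03% Triton X-100. Binding intensity is the top Masliner-normalised natural-log median intensity across replicate spots of either probe orientation, read after Alexa488 anti-GST antibody staining and a 488 nm scan.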
“AAAAAATAAATAAATACACACAAATCTATATTTATA [CACACA_site7243]”: the “gcPBM binding intensity (ln)” value was 9.51.
Take “TCATTTCACAGACACACACACACAATATATTTCCTT [CACACA_site9295]”: the “gcPBM binding intensity (ln)” value is 10.2.
On to “CAAGAAAAGAAACACACACACATATATATATATATA [CACACA_site3881]”, for which the “gcPBM binding intensity (ln)” value is 9.87.
As to “TATATTATTTATTAGACACACATTATTAAAATATTT [CACACA_site4737]”, the “gcPBM binding intensity (ln)” value was determined as 9.19.
With “GTGTTTTTATGTGAATGTACATATTTACTATCACAC [XGTACX_site2388]” the figure was 9.56; with “ATACATATATATATATGTACATATATTTATATTTAT [XGTACX_site3155]”, 9.21.
Regarding “TATATATTAAACTTTGCACACATAATTTAACTACAA [CACACA_site3440]”, the “gcPBM binding intensity (ln)” value is 9.4.
As to “TATTTTTATATAATGTGTACTTATACCTTATTTTTT [XGTACX_site1658]”, the “gcPBM binding intensity (ln)” value worked out at 9.3.
For “AAAAAAAAAAAACACACACACACAAATACATACACA [CACACA_site706]” the value was 10.2.
With “CACAAACAAAAACACACACACACACCCACAAAAATG [CACACA_site2429]” the figure was 10.1.
With “AAAATACACGCATACACACACACACGCGCACATATA [CACACA_site6448]”, the “gcPBM binding intensity (ln)” value came to 10.3.
As to “CGTATGTATATATATATACACACTTCTGTGATACGA [CACACA_site1949]”, the “gcPBM binding intensity (ln)” value came to 9.33.
Regarding “AAAAAAAACAGACACACACACATACAAAATATATAT [CACACA_site1449]”, the “gcPBM binding intensity (ln)” value was determined as 10.2.
Take “TAAATACAGACATATACACACATATATATATATATA [CACACA_site4382]”: the “gcPBM binding intensity (ln)” value was determined as 9.28.
Turning to “TATGGTAACATATGCTGTACAATATAATATGTTTAA [XGTACX_site1601]”, the “gcPBM binding intensity (ln)” value came out at 9.11.
On to “TTTGATAAATGATACACACACAATATTTATAAAATA [CACACA_site7040]”, for which the “gcPBM binding intensity (ln)” value is 9.72.
With “TATCTTATGTCTGAAAGTACAAATTTTTTTCTACTT [XGTACX_site2208]” the figure was 9.09; with “AAAAAAAAAAAACACACACACACACCGACACATACA [CACACA_site5576]”, 10.2; with “TACACGCAGAAACACACACACACACCCATATATATA [CACACA_site637]”, 10.3.
For “AACATACATAAACACACACACACACCCACAGAGACA [CACACA_site4430]”, the “gcPBM binding intensity (ln)” value was 10.4.
As for “TGTGGGAATAACCACACACACACACCCATATATATA [CACACA_site5876]”, the “gcPBM binding intensity (ln)” value was determined as 10.1.
Take “TCATAAATGAAACACACACACACATCTGGATACCCC [CACACA_site3332]”: the “gcPBM binding intensity (ln)” value amounted to 10.1.
For the sequence “AAACATTTACTATATTGTACTTAAGATCTTATCGTA [XGTACX_site3919]”, the “gcPBM binding intensity (ln)” value stood at 9.06.
For TATATTTTATATATGGTGCAACTTTTATTTAAATAA the value was 8.77; for “CTAAAAATTTTAATTGCACACCACGTTGGACTATTT [CACACA_site1489]”, 9.24; for “AAAATTAAAATATATACACACATATATATATTAAAT [CACACA_site4419]”, 9.57.
As for “TTTTTTTTTTGTTGTTGTACTCTTATATTTTTATAT [XGTACX_site6178]”, the “gcPBM binding intensity (ln)” value was found to be 9.7.
With “GACCCCATATACATATGTACATACATAATATATATA [XGTACX_site1817]” the figure was 9.57; with “ATGGTAGTGATTAAAAGTACACGTAATTGTAAAAAT [XGTACX_site387]”, 9.45.
For the sequence “ACAAAATGTAAATAAACACACATATATATATATATA [CACACA_site1281]”, the “gcPBM binding intensity (ln)” value worked out at 9.3.
For “CTAAAATACGGACACACACACACATATATATATATA [CACACA_site6138]”, the “gcPBM binding intensity (ln)” value was determined as 10.2.
For “CAAAAGGATATGCACACACACACACGGATATTTATA [CACACA_site7099]” the value was 10.2; for “AAATAATTCATATGTTGTACAGTAATTAAATTTTCT [XGTACX_site6343]”, 9.08; for “TTAACAAAGAAACACACACACACACCCAAAAAAAAA [CACACA_site516]”, 10.2.
As to “TACCTATAAAAGTACACACACACACGGATATAAATA [CACACA_site6569]”, the “gcPBM binding intensity (ln)” value was 10.3.
Turning to “AAGAAAATTGTCTGAAGTACAAAACATTAATAATAT [XGTACX_site4864]”, the “gcPBM binding intensity (ln)” value is 9.27.
In the case of “ATAATACACAAGCACACACACACACGGATATTTATA [CACACA_site6714]”, the “gcPBM binding intensity (ln)” value stood at 10.3.
Turning to “AATTAACAAAAACACACACACACACCGACAAAAAAA [CACACA_site4444]”, the “gcPBM binding intensity (ln)” value stood at 10.3.
For the sequence “ATATAAAATAGACACGCACACAAAAAAAAAAAAAAA [CACACA_site3522]”, the “gcPBM binding intensity (ln)” value is 9.5.
For “TATATATACACACACACATGCATGCCGATATATATA [TGCATGCA_site29]” the value was 10.2; for “AAAAAAAAAAGAATAGCACACACACCGATATAAATA [CACACA_site8111]”, 10.1; for “TATATATTATATAAATAAATAAATATATATATTTAT [TGCATGCA_negctrl_site270]”, 8.94.
Turning to “ATCTTATATTATCACACACACACGCACAAAACAGAA [CACACA_site1463]”, the “gcPBM binding intensity (ln)” value turned out to be 10.1.
Take “AACATATACACGAACACACACACATATAAATAAATA [CACACA_site6380]”: the “gcPBM binding intensity (ln)” value amounted to 9.96.
For “ACTATTTTCTTCAAAACATGCACCACATAAACATAA [TGCATGCA_site200]” the value was 9.18.

The values above are taken from the supplement of paper PMC11417369.
